From PubChem BioAssay (NCI) come the findings set out here.

“And” between values parts separate entries of the source, which are not always exact repeats. Equal values may be shown once. About 83,000 compounds went through this panel and 20% of them were active in at least one assay; those are over-represented in the sample as a whole.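 Interpretation: 100, growth as untreated; towards 0, rising growth inhibition; 0, no net growth; 0 to -100, cell death. Compounds scoring below 10 were considered active.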 Values without a mark were called inactive. The source made the active and inactive calls.

The subject of the assay is MDA-MB-468 breast. The experiment in a line: NCI-60 one-dose screen, 48 h (100 = growth as untreated, 0 = no growth, -100 = all killed). Particulars: 10 µM unless noted.
Take `COC(=O)[C@H](Cc1ccc(O)cc1)NC(=O)[C@@H](OC)[C@@H]1Cc2cc3cc(OC4CC(OC5CC(O)C(O)C(C)O5)C(O)C(C)O4)c(C)c(O)c3c(O)c2C(=O)[C@H]1OC1CC(OC2CC(OC3CC(C)(O)C(O)C(C)O3)C(O)C(C)O2)C(O)C(C)O1` (some centres undefined): the growth is -25.5% (active). The result for `ClCc1cccc2c(CCl)cccc12` reads -18.3% (active); that for `O=[N+]([O-])c1ccc(Oc2cc(Cl)c(Cl)cc2Cl)c(C(F)(F)F)c1`, 100%. `Cc1sc2ncn(CC(=O)Nc3ccc(S(N)(=O)=O)cc3)c(=O)c2c1C`: the growth was 104%. For `C=C1CCC2C(C)(CO)C(O)CCC2(C)C1C/C=C1/C(=O)OCC1O/C=C/c1ccccc1` (centres undefined), the growth was 80.5%. `c1ccc(CN=C(NCc2ccccc2)NCc2ccccc2)cc1`: the growth was -14.8% (active). On to `CCOC(=O)C1C(=O)C=C(c2ccccc2)CC1c1sc(N(C)Cc2ccccc2)nc1Cl` (centres undefined), for which the growth was 80.9%. As to `COc1cc(/C=C/c2cc(/C=C/c3ccc(O)c(OC)c3)n(C(=O)Nc3ccc(F)cc3)n2)ccc1O`, the growth is -14.6% (active). Consider `COc1ccc(-c2[nH][nH]c(=O)c2-c2nc3ccccc3s2)cc1`, for which the growth was 119%. As to `COc1cc(/C=C2\C=C(c3ccccc3)N(CCc3ccccc3)C2=O)cc(OC)c1OC`, the growth is 89.2%. As to `COc1ccc(-c2cc(/C=C3\C(=O)Nc4ccc(OC)cc43)[nH]n2)cc1`, the growth was 19%.

As to `CCOc1cccc(-c2nc3sccn3c2-c2ccnc(S(C)(=O)=O)n2)c1`, the growth was -0.693% (active). With `O=C(CN1CCOCC1)N1CCOCC1`, the growth was 108% and 116%. For the compound `CN1CCN(c2nc3scc(-c4ccccc4)c3c(=O)[nH]2)CC1`, the growth was 98.1%. For `O=[N+]([O-])c1ccc2[nH]c3nccc(NCc4cccc(Cl)c4)c3c2c1`, the growth was 69%.

Consider `CC(=O)Nc1ccc([I+]c2ccc([N+](=O)[O-])cc2)cc1`, for which the growth was 41.7%. Regarding `CCOC(=O)c1nc2c3ccccc3ccn2c1C(=O)OC`, the growth was 92.1%. Turning to `CC(C)(C)CC(C)(C)NCc1cc(C(C)(C)C)cc(CNC(C)(C)CC(C)(C)C)c1O`, the growth is 36.2%.

On to `Cc1[nH]nc2c1C(c1cnn(C)c1)C(C#N)=C(N)O2` (centres undefined), for which the growth was 92.4%. In the case of `Cc1ccc(O)c(C(=O)c2ccccc2Cl)c1`, the growth was 106%. The result for `CN(C)c1ccc(C(C#N)(c2ccccc2)c2ccc(N(C)C)cc2)cc1` reads 82.8%; that for `CCCCOc1cc(C(=O)NCCN(CC)CC)c2ccccc2n1`, 81.3% and 94.3%. `CCCCCCCCCCCCCCCCCCNC(=S)N/N=C/c1ccc(OC)c(OC)c1`: the growth was 93.5%.

As for `O=C1c2ccc3c4c(ccc(c24)C(=O)N1CCCNCc1ccccc1Cl)C(=O)N(CCCNCc1ccccc1Cl)C3=O`, the growth was -89% (active). Regarding `CCCCCN(CCCCC)CC(O)c1c(Cl)ccc2ccccc12` (centres undefined), the growth was 78.9%. The result for `O=c1c2ccccc2sc2c(NCCN3CCOCC3)nc3ccccc3c12` reads 59.4%.

`Nc1cc2c(cc1Cl)-c1ccc(Cl)cc1C2=O`: the growth was 86.1%.

Consider `CCOc1ccc(C(=O)O)cc1`, for which the growth was 83.4%. To `COc1cc(/C=C2\Oc3cc(OCCCN4CCCC4)ccc3C2=O)cc(OC)c1` belongs 42.3%; to `CC(C)CC1NC(C)(C)CO1` (centres undefined), 108%. With `CC(=O)Nc1c(I)c(NC(C)=O)c(I)c(C(=O)O)c1I`, the growth was 115%.

With `CN(C)CCC=C1c2ccccc2C(C)(C)c2ccccc21`, the growth was 56.6%. On to `CN(C)c1nc(-c2ccco2)n2nc(-c3ccco3)cc2n1`, for which the growth was -22.1% (active). With `COc1cnc2c(c1)C(=O)c1c-2n(CCCN2CCOCC2)c(=O)c2cc(Cl)ccc12`, the growth was -1.98% (active). The result for `COc1ccc(NC2=CC(=O)C(C)=C(C)C2=O)cc1` reads 57%; that for `O=C1Nc2ccccc2/C1=C/c1ccc(OCC(=O)c2ccccc2)cc1`, 94.6%. Regarding `CC1=NN(c2ccccc2Cl)C(=O)/C1=C\c1cn(S(=O)(=O)c2ccc(C)cc2)c2ccccc12`, the growth is 119%. To `COc1cccc(C2C3=C(COC3=O)N(CCO)c3cc4c(cc32)OCCO4)c1` (centres undefined) belongs -52.9% (active); to `COc1cccc(/C=C\C(=O)c2ccccc2)c1`, 69.4%.
